Screen size: about 310,000 compounds; about 970 (0.31%) were called active. The list comes from a sample in which actives are over-represented; it also holds similar structures and randomly drawn compounds. Values without a mark were called inactive.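 Rule for the calls: active = every replicate shows inhibition above about 80%, whatever the replicate mean (limit read from the data); inconclusive = mean inhibition reaches the set limit but some replicate falls short; inactive = the rest.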
Test: reduced ATP signal of yeast carrying P. falciparum Hsp90 – S. cerevisiae, BacTiter-Glo luminescence, single point, set 2, antimalarial PfHsp90 inhibitor project, primary screen (AID 504621);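 note: yeast relying on Plasmodium falciparum Hsp90 in place of its own; 0% = DMSO neutral controls and 100% = 20 µM radicicol positive controls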
Conditions: S. cerevisiae expressing PfHsp90, growth, 48 h, at 9.4 µM, stronger effect = higher value, yeast lacking PDR1 and PDR3 efflux regulators

Question: For `Nc1ccc2c(c1)C(O)c1ccc(Cl)cc1-2` (stereo unspecified), which inhibition is on record?
Answer: -1.88%

Question: With `O=C(O)C(CCc1ccccn1)c1ccccc1` (stereo unspecified) as the compound, how does the inhibition read?
Answer: -16%

Question: With `COc1cccc(C=CC(=O)C=CC=Cc2ccccc2)c1` as the compound, how does the inhibition read?
Answer: 16.4%

Question: For `CCN1CCC(O)(/C=C/c2ccc(C)cc2)C(C(=O)/C=C/c2ccc(C)cc2)C1` (stereo unspecified), which inhibition is on record?
Answer: 19.6%

Question: For `Oc1ccc(N=Nc2nccs2)c(O)c1`, which inhibition is on record?
Answer: 4.56%

Question: For `O=C(Nc1ccccc1Cl)O/N=C(/c1ccccc1)c1ccccn1`, which inhibition is on record?
Answer: 9.66%

Question: With `COc1ccc(C(=O)/C=C/c2ccc(-c3ccccc3)cc2)cc1CSCC(=O)O` as the compound, how does the inhibition read?
Answer: 105% (active)

Question: For `Fc1ccccc1COc1cccc2cccnc12`, which inhibition is on record?
Answer: 5.74%

Question: Which inhibition does the source give for `O=S1(=O)CCOC[C@H](Cc2ccccc2)N1Cc1ccccc1Br` here?
Answer: 10.2%

Question: For `CC(C)OC(=O)c1ccc(NCc2cc(O)ccc2O)cc1Cl`, which inhibition is on record?
Answer: 121% (active)

Question: Which inhibition does the source give for `O=C(/C=C/c1cccc([N+](=O)[O-])c1)N1CCN(Cc2ccccc2)CC1` here?
Answer: 0.555%

Question: Which inhibition does the source give for `COc1ccc2c(c1)C(=O)CC(c1ccccc1)O2` (stereo unspecified) here?
Answer: -30%

Question: For `CC1(C)N=C(N)NC(Nc2ccc(Cl)cc2)=N1`, which inhibition is on record?
Answer: 7.88%

Question: For `NNc1cccc(C=Cc2ccccc2)cc1=O`, which inhibition is on record?
Answer: 17.2%

Question: For `Cc1cccc(NC(=S)N2CCC(C(=O)c3ccc(F)cc3)CC2)c1`, which inhibition is on record?
Answer: -3.65%

Question: For `COc1ccccc1NC(=O)N(O)C1(C#N)CCCCC1`, which inhibition is on record?
Answer: -17.6%

Question: For `Cc1cccc(NC(=O)c2nc(S(=O)(=O)Cc3ccccc3)ncc2Cl)c1`, which inhibition is on record?
Answer: 98.3% (active)

Question: With `O=C(Nc1ccc2ccccc2c1[N+](=O)[O-])c1ccccc1` as the compound, how does the inhibition read?
Answer: -14.2%

Question: Which inhibition does the source give for `O=C1OCC2=C1C(c1ccc(Cl)cc1)c1cc3c(cc1O2)OCO3` (stereo unspecified) here?
Answer: -15.7%

Question: With `CN(C)CCNC(=O)c1ccc(Cl)c2cc3ccccc3nc12` as the compound, how does the inhibition read?
Answer: -3.1%

Question: With `Cc1cc2c(cc1C)NC1(C[C@H]3CCC(=O)N4CC[C@@H](C1)[C@@H]34)C(=NC(C)(C)CC(C)(C)C)N2` (stereo partly specified) as the compound, how does the inhibition read?
Answer: 3.65%

Question: Which inhibition does the source give for `COc1cccc2oc(CCc3ccccc3)cc(=O)c12` here?
Answer: 8.03%

Question: For `COc1ccc(-c2nn(-c3ccccc3)cc2/C=N/Nc2ccccn2)cc1OC`, which inhibition is on record?
Answer: -22%

Question: Which inhibition does the source give for `Cc1nn(-c2ncccn2)c2c1C(=O)CC(C)(C)C2Br` (stereo unspecified) here?
Answer: -6.87%

Question: For `COc1ccc(CNCCCn2cnc3c(OCc4ccccc4)ncnc32)cc1`, which inhibition is on record?
Answer: 21.9%

Question: For `O=C(Cc1ccccc1)n1nc(-c2ccccc2)nc1NCc1ccco1`, which inhibition is on record?
Answer: -9.78%

Question: For `CSc1ncnc2c1ncn2CC(=O)C1CCC2C3CCC4=CC(=O)CCC4(C)C3CCC12C` (stereo unspecified), which inhibition is on record?
Answer: 17%

Question: Which inhibition does the source give for `Cc1cccc(C=CC(=O)c2ccc(Cl)cc2)c1` here?
Answer: 5.15%

Question: Which inhibition does the source give for `O=C1C=C(c2ccc(Cl)cc2)C(=O)N1Nc1ccccc1` here?
Answer: 134% (active)

Question: Which inhibition does the source give for `CC1(C)C(=O)CCC2(C)C1=CCC1C2C(=O)CC2(C)C1CCC2(O)C(=O)CO` (stereo unspecified) here?
Answer: 20.2%

Question: Which inhibition does the source give for `Oc1ccccc1/C=N/n1c(-c2cccs2)n[nH]c1=S` here?
Answer: -9.75%

Question: For `O=C(CSc1ccc(-c2ccccn2)nn1)Nc1ccccc1`, which inhibition is on record?
Answer: 119% (active)

Question: For `CCN1C[C@@H]2[C@@H]3C(=O)N(C)C(=O)[C@@H]3[C@](C)(C1=O)N2C(=O)c1ccccc1`, which inhibition is on record?
Answer: -20.8%

Question: For `CCCCCCCCCCOC(=O)Cn1c(COc2cccc(OC)c2)[n+](C)c2ccccc21`, which inhibition is on record?
Answer: -14.9%

Question: For `O=C(Nc1ccccc1)c1nnsc1S(=O)(=O)c1ccc(Cl)cc1`, which inhibition is on record?
Answer: 126% (active)

Question: With `Cc1ccc(OCCCn2c(=O)oc3ccccc32)cc1` as the compound, how does the inhibition read?
Answer: -16.3%

Question: For `COC(=O)Cn1cc(/C=C/[N+](=O)[O-])c2ccccc21`, which inhibition is on record?
Answer: -17%

Question: Which inhibition does the source give for `CC(C)Cn1cnc2c(SCc3ccc(Cl)cc3)nc(N)nc21` here?
Answer: 12.6%

Question: Which inhibition does the source give for `COc1ccc(C(C[N+](=O)[O-])n2nc(C)cc2C)cc1` (stereo unspecified) here?
Answer: 104% (active)

Question: With `NC(=O)C1CCN(C(=O)c2cc(S(=O)(=O)N3CCN(c4ccccc4)CC3)ccc2Cl)CC1` as the compound, how does the inhibition read?
Answer: -2.95%

Question: Which inhibition does the source give for `CC(C)(C)OC(=O)N1CCC(C(=O)Nc2cccc(C(=O)NCCc3ccccc3)c2)CC1` here?
Answer: 5.32%

Question: For `CC(=O)CCC(=O)c1ccc2ccccc2c1`, which inhibition is on record?
Answer: 14.9%

Question: With `Oc1c(Cl)cc(Cl)c(Cl)c1Cc1c(O)c(Cl)cc(Cl)c1Cl` as the compound, how does the inhibition read?
Answer: 108% (active)

Question: Which inhibition does the source give for `C/C(=N\Nc1ccc(Cl)nn1)c1ccccc1O` here?
Answer: 2.56%

Question: Which inhibition does the source give for `COc1cc(/C=N/O)cc(Br)c1OCc1cccc(Cl)c1` here?
Answer: 121% (active)

Question: For `COc1cc(/C=C/c2ccc(/C=C/c3cc(OC)c(OC)c(OC)c3)cc2)cc(OC)c1OC`, which inhibition is on record?
Answer: -3.68%

Question: For `FC(F)(F)c1ccc(-c2cccc3c2C2CC3CCN2Cc2ccccc2)cc1` (stereo unspecified), which inhibition is on record?
Answer: 6.57%

Question: Which inhibition does the source give for `FC(F)(F)c1cnc(Oc2ccccc2-c2nnc(-c3ccc(Cl)cc3)o2)c(Cl)c1` here?
Answer: -8.43%

Question: For `Cc1[nH]n(-c2ccccc2)c(=O)c1N=Nc1ccccc1C(=O)N1CCCCC1`, which inhibition is on record?
Answer: 9.24%

Question: Which inhibition does the source give for `CC[C@]12c3[nH]c4ccc(OC)cc4c3CCN1C(=O)C(CC(=O)NCc1ccco1)C[C@@H]2C(=O)N1CCN(C(=O)C2CC2)CC1` (stereo partly specified) here?
Answer: 0.556%

Question: With `O=C1/C(=C\c2ccc(O)cc2)CCC1CNc1ccc(Cl)cc1` (stereo unspecified) as the compound, how does the inhibition read?
Answer: 42.3%

Question: For `COc1ccc(C2=Nn3c(nnc3-c3ccccc3OC)SC2)cc1OC1CCCC1`, which inhibition is on record?
Answer: 1.24%

Question: For `O=C(CSc1ccc(-c2ccco2)nn1)Nc1cccc(F)c1`, which inhibition is on record?
Answer: -6.54%

Question: Which inhibition does the source give for `Oc1ccc(/C=N/N(Cc2ccccc2)c2ccccc2)cc1` here?
Answer: 96.6% (active)

Question: For `CCCCC(=O)Nc1ccc(C(=O)Nc2cc(C(F)(F)F)ccc2Cl)cc1`, which inhibition is on record?
Answer: -1.45%

Question: With `CN(CCc1ccccc1)C(=O)c1cccc(NC(=O)Cc2cccc(NC(=O)C3CCCN(C(=O)C4CCC4)C3)c2)c1` (stereo unspecified) as the compound, how does the inhibition read?
Answer: 10.6%

Question: For `O=C(Nn1cnnc1)c1ccc([N+](=O)[O-])cc1`, which inhibition is on record?
Answer: 10.8%

Question: With `COc1ccc(/C=C/C(=O)c2ccc(NS(=O)(=O)c3ccc(C)cc3)cc2)cc1O` as the compound, how does the inhibition read?
Answer: -4.81%

Question: Which inhibition does the source give for `CSc1ncc(Cl)c(C(=O)Nc2cc(C)ccc2C)n1` here?
Answer: 7.23%

Question: Which inhibition does the source give for `O=C(Nc1c(Br)cc2c(c1Br)Cc1cc([N+](=O)[O-])ccc1-2)C(Cl)Cl` here?
Answer: -28.5%

Question: With `C=CC(=O)Nc1ccc(Nc2ccnc(Nc3ccc(N4CCN(C)CC4)cc3)n2)cc1` as the compound, how does the inhibition read?
Answer: 1.37%

Question: For `CC1(C)C2CCC1(C)C(OC(=O)c1ccc(O)cc1)C2` (stereo unspecified), which inhibition is on record?
Answer: 11.7%

Question: For `O=C(Nc1ccc(Cl)cc1)Nc1nnc(/C=C/c2ccccc2)s1`, which inhibition is on record?
Answer: 8.47%

Question: For `COC[C@@H]1NS(=O)(=O)c2ccc(Br)cc2O[C@H]1c1ccccc1`, which inhibition is on record?
Answer: -9.7%

Question: With `Cc1cccc(C)c1NC(=O)C(Cl)C(=O)c1ccccc1` (stereo unspecified) as the compound, how does the inhibition read?
Answer: 106% (active)

Question: Which inhibition does the source give for `COc1ccc2sc(-c3ccc(N(C)C)cc3)c(-c3ccc4cc[nH]c4c3)c2c1` here?
Answer: -6.56%

Question: For `O=C(Cc1ccccc1)NC(=S)Nc1ccc(N2CCCCC2)cc1`, which inhibition is on record?
Answer: -35.9%

Question: Which inhibition does the source give for `CC[C@@H]1Cc2cc(O)ccc2C2=C1c1ccc(O)cc1C[C@H]2CC` here?
Answer: 108% (active)

Question: For `c1ccc(CCc2ccccn2)cc1`, which inhibition is on record?
Answer: 12.1%

Question: For `O=C(CC1SCCNC1=O)Nc1ccc(Cl)c(Cl)c1` (stereo unspecified), which inhibition is on record?
Answer: 15%

Question: With `O=C(Nc1ccn(CCCNCc2ccc3[nH]ccc3c2)c(=O)n1)OCc1ccccc1` as the compound, how does the inhibition read?
Answer: -7.16%

Question: Which inhibition does the source give for `O=C1C=CC(=O)N1c1ccc(N2CCCCC2)cc1` here?
Answer: 109% (active)

Question: With `Cc1ccc2c(O)c(Cc3ccccc3)c(=O)[nH]c2n1` as the compound, how does the inhibition read?
Answer: -3.48%

Question: For `CN(C)C(=S)N=c1ssc(=S)n1Cc1ccco1`, which inhibition is on record?
Answer: -41.1%

Question: Which inhibition does the source give for `O=C(NNc1nc(N2CCCC2)nc(N2CCCC2)n1)c1ccccc1` here?
Answer: 16.9%

Question: For `Cc1cc(N=Nc2ccc3ccccc3c2)ccc1O`, which inhibition is on record?
Answer: 107% (active)

Question: For `Cc1ccc(S(=O)(=O)c2cc3c(=O)n4cccc(C)c4nc3n(CCc3ccccc3)c2=N)cc1C`, which inhibition is on record?
Answer: 0.767%

Question: Which inhibition does the source give for `Oc1ccc2ccccc2c1N=Nc1nccs1` here?
Answer: 131% (active)

Question: For `CCN(/N=C/c1ccccc1)c1cc(=O)n(C)c(=O)[nH]1`, which inhibition is on record?
Answer: -32.6%

Question: Which inhibition does the source give for `O=C(CCNC(=O)c1ccccc1)Nc1nc2ccccc2s1` here?
Answer: -3.35%

Question: With `CN(C(=O)c1cccc(NC(=O)Cc2ccc(NC(=O)C3CCCN(C(=O)C4CCCC4)C3)cc2)c1)C1CCC1` (stereo unspecified) as the compound, how does the inhibition read?
Answer: 3.19%

Question: With `COc1ccc(C(=O)Nc2cccc(/C=C(/CCC(=O)O)c3nc4ccccc4s3)c2)cc1` as the compound, how does the inhibition read?
Answer: -6.48%

Question: Which inhibition does the source give for `CCOC(=O)c1ccc(N2C(=O)CC(N3CCC(C(=O)OCC)CC3)C2=O)cc1` (stereo unspecified) here?
Answer: 94.1% (active)

Question: For `Oc1c(CN2CCN(c3ccc(F)cc3)CC2)cc(Cl)c2cccnc12`, which inhibition is on record?
Answer: 136% (active)

Question: With `Cc1ccc(C)c(N2CCN(C(=O)CCc3nc(-c4cccc(C(F)(F)F)c4)no3)CC2)c1` as the compound, how does the inhibition read?
Answer: -1.63%

Question: With `O=[N+]([O-])c1ccc(N=NNc2ccc([N+](=O)[O-])cc2)cc1` as the compound, how does the inhibition read?
Answer: -30.4%

From PubChem BioAssay AID504621 (Broad Institute, 2011)
